In PubChem BioAssay (Tox21):
Records with an inconclusive call do not appear. The source made the active and inactive calls. Unless noted, the call rests on the fitted dose curve; in most records, active means well fitted curve in the direction sought with a large enough effect in the repeat runs; inconclusive means weak or mixed curves; inactive means no such curve, though single readings can be large; an effect the other way counts as inactive or inconclusive.

What was measured:
[1] = qHTS assay for small molecule agonists of the p53 signaling pathway (AID 651631; calls by dose curve; further: nearly all actives have a fitted effect of over 15% in size; further: potency means the concentration at half of the fitted maximal effect)
Procedure, shortened: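 Quantitative high-throughput format: 4,000 p53RE-bla HCT-116 cells/well, 5 h pre-incubation, 16 h compound exposure at 37 °C, 2 h room-temperature substrate step, fluorescence intensity measured.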

[2] = qHTS assay for small molecules that induce genotoxicity in human embryonic kidney cells expressing luciferase-tagged ATAD5 (AID 651632); further: nearly all actives have a fitted effect of over 15% in size
Procedure, shortened: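 Increased luciferase signal from ATAD5-tagged reporter cells indicates DNA-damage-driven ATAD5 induction. HEK293T cells are treated for 16 hr at 37C before detection with Amplite.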

[3] = qHTS assay for small molecule agonists of the p53 signaling pathway - cell viability (AID 651633; calls by dose curve; further: nearly all actives have a fitted effect of over 30% in size; further: potency means the concentration at half of the fitted maximal effect)
Procedure, shortened: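 Viability counter-read: CellTiter-Glo luminescence (30 min, room temperature) in the same p53RE-bla plates. These plates had been exposed to compounds for 16 h at 37 C.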

[4] = qHTS assay for small molecules that induce genotoxicity in human embryonic kidney cells expressing luciferase-tagged ATAD5 - cell viability (AID 651634; calls by dose curve; further: nearly all actives have a fitted effect of over 25% in size; further: potency means the concentration at half of the fitted maximal effect)
Procedure, shortened: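 Cytotoxicity counterscreen in HEK293T cells bearing an ATAD5-luciferase reporter: live-cell protease activity measured by CellTiter-Fluor fluorescence after 15.5 hr compound exposure.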

[5] = qHTS assay to test for compound auto fluorescence at 590 nm (red) in HepG2 cells (AID 720674)
Procedure, shortened: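 1 hr compound incubation on HepG2 cells, 37 C, 5% CO2; plate read ex 540 nm / em 590 nm; intensities reported as Rose Bengal sodium equivalents.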

[6] = qHTS assay to test for compound auto fluorescence at 535 nm (green) in HepG2 cells (AID 720675)
[7] = qHTS assay to test for compound auto fluorescence at 460 nm (blue) in HEK293 cells (AID 720678)
Procedure, shortened: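 Triamterene serves as the blue fluorophore standard. Compound signal at 405/460 nm is read in HEK293 wells (2,000 cells, 10% dialyzed FBS) after overnight treatment at 37C.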

[8] = qHTS assay to test for compound auto fluorescence at 590 nm (red) in HEK293 cells (AID 720679)
Procedure, shortened: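 We plated HEK293 cells in 10% dialyzed FBS medium, let them adhere for 4-5 hr, then added 23 nL compound. Overnight at 37C and 5% CO2 preceded fluorescence measurement at 540/590nm.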

[9] = qHTS assay for small molecule disruptors of the mitochondrial membrane potential - cell viability (AID 720634; calls by dose curve;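 further: human HepG2 liver cancer cells; series mostly up to about 83 µM; nearly all actives have a fitted effect of over 20% in size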)
Procedure, shortened: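 After overnight attachment at 37 C, HepG2 cells received compound or DMSO vehicle for 1 hr. Viability is then taken from ATP-driven luminescence following a 30 min room-temperature CellTiter-Glo step.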

[10] = qHTS assay for small molecule disruptors of the mitochondrial membrane potential (AID 720635); further: potency means the concentration at half of the fitted maximal effect
Procedure, shortened: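 Mitochondrial membrane potential tracked with Mito-MPS dye, red aggregates (ex 540/em 590 nm) against green monomers (ex 490/em 535 nm). Compound treatment 1 hr at 37C, dye 30 min in HepG2.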
On the % scale 0 is the no-effect control and ±100 the full control effect.

CCN(CC)c1ccc(C(=C2C=CC(=[N+](CC)CC)C=C2)c2ccc(S(=O)(=O)O)cc2S(=O)(=O)[O-])cc1
active: Potency [3] 27.3 µM | Potency [4] 27.3 µM
inactive: Potency [1] | Potency [2] | outcome [5] | outcome [6] | Potency [7] | outcome [8]

CC1CCCO1 (centres undefined)
inactive: Potency [1] | Potency [3] | Potency [4] | outcome [9] | outcome [5] | outcome [6] | Potency [7] | outcome [8]

O=C(O)c1cccc(C[C@@H]2COc3ccc(OCc4nc5cc(F)ccc5s4)cc3[C@@H]2O)c1
inactive: Potency [2] | Potency [3] | Potency [4] | outcome [9] | outcome [5] | outcome [6] | Potency [7] | outcome [8]
active: Potency [10] 54.5 µM

CC(=O)C(C)=O
inactive: Potency [1] | Potency [2] | Potency [3] | Potency [4] | outcome [5] | outcome [6] | Potency [7]

CCN(Cc1cccc(S(=O)(=O)O)c1)c1ccc(C(=C2C=CC(=[N+](CC)Cc3cccc(S(=O)(=O)O)c3)C=C2)c2ccccc2S(=O)(=O)[O-])cc1
inactive: Potency [1] | Potency [2] | outcome [5] | outcome [6] | Potency [7] | outcome [8]
active: Potency [4] 15.4 µM

C[C@@H]1[C@H](O)[C@@H](C)/C=C/C=C\C=C\C=C\C=C\C=C\C=C\[C@H](O[C@@H]2O[C@H](C)[C@@H](O)[C@H](N)[C@@H]2O)C[C@@H]2O[C@](O)(C[C@@H](O)C[C@@H](O)[C@H](O)CC[C@@H](O)C[C@@H](O)CC(=O)O[C@H]1C)C[C@H](O)[C@H]2C(=O)O (stereo in doubt)
inactive: Potency [1] | Potency [2] | Potency [3] | outcome [9] | outcome [5] | outcome [6] | Potency [7] | outcome [8]

Cc1c(C2(c3cc(Br)c(O)c(Br)c3C)OS(=O)(=O)c3ccccc32)cc(Br)c(O)c1Br
active: Potency [4] 8.38 µM
inactive: Potency [1] | Potency [2] | outcome [5] | outcome [6] | Potency [7] | outcome [8]

N[C@@H](Cc1cc(I)c(O)c(I)c1)C(=O)O
inactive: Potency [1] | Potency [2] | Potency [3] | Potency [4] | outcome [5] | outcome [6] | Potency [7] | outcome [8]

O=C(O)CCC(=O)c1ccc(-c2ccccc2)cc1
inactive: Potency [1] | Potency [2] | Potency [3] | Potency [4] | fluorescence, relative to Rose Bengal [5] 0.795% [at 18.6 µM] | fluorescence, % of triamterene [7] -0.239% [at 18.6 µM]

O=C(c1ccccc1)c1ccc(O)cc1
inactive: Potency [2] | Potency [3] | Potency [4] | outcome [9] | outcome [5] | outcome [6] | Potency [7] | outcome [8]
active: Potency [10] 27.6 µM

CCCCC(CC)COS(=O)(=O)O (centres undefined)
inactive: Potency [2] | Potency [3] | Potency [4] | outcome [9] | Potency [10] | outcome [5] | outcome [6] | Potency [7]

O=C1NC(=O)c2cccc3cccc1c23
active: Potency [10] 10.9 µM
inactive: Potency [2] | Potency [3] | Potency [4] | outcome [9] | outcome [5] | outcome [6] | Potency [7]

COc1ccc(N)c([N+](=O)[O-])c1
inactive: Potency [1] | Potency [2] | Potency [3] | outcome [9] | Potency [10] | outcome [5] | outcome [6] | Potency [7] | outcome [8]

CCOC(=O)C(C)O (centres undefined)
inactive: Potency [1] | Potency [2] | Potency [3] | Potency [4] | outcome [5] | outcome [6] | Potency [7] | outcome [8]

SCCc1cnccn1
inactive: Potency [3] | Potency [4] | outcome [9] | Potency [10] | outcome [5] | outcome [6] | Potency [7] | outcome [8]
active: Potency [1] 61.1 µM

CC(C)c1ccc(C(=O)N=C(N)N)cc1S(C)(=O)=O
inactive: Potency [2] | Potency [3] | Potency [4] | outcome [9] | Potency [10] | outcome [5] | outcome [6] | Potency [7]

COc1ccc(-c2cc(=S)ss2)cc1
active: Potency [10] 2.11 µM
inactive: Potency [1] | Potency [3] | Potency [4] | outcome [9] | outcome [5] | outcome [6] | Potency [7] | outcome [8]

O=C(O)CCC(=O)OC[C@@H](NC(=O)C(Cl)Cl)[C@H](O)c1ccc([N+](=O)[O-])cc1
inactive: Potency [1] | Potency [3] | Potency [4] | outcome [9] | Potency [10] | outcome [5] | outcome [6] | Potency [7] | outcome [8]

[Cl][Nd]([Cl])[Cl]
inactive: Potency [1] | Potency [2] | Potency [3] | Potency [4] | outcome [9] | outcome [5] | Potency [7] | outcome [8]

CC[C@@H](CO)NCCN[C@@H](CC)CO
inactive: Potency [1] | Potency [3] | Potency [4] | outcome [9] | Potency [10] | fluorescence, relative to Rose Bengal [5] -0.504% [at 18.6 µM] | fluorescence, % of triamterene [7] 0.0077% [at 18.6 µM] | fluorescence, % of fluorescent control [8] -0.143% [at 18.6 µM]

CNS(=O)(=O)c1cc(C(=O)N2CCC(CCN3C4CCC3CC(n3c(C)nc5ccccc53)C4)(c3cccc(F)c3)CC2)c(Cl)cc1F (centres undefined)
active: Potency [3] 48.6 µM
inactive: Potency [1] | Potency [2] | outcome [9] | outcome [5] | Potency [7] | outcome [8]

O=C(O)CCS
inactive: Potency [1] | Potency [2] | Potency [3] | Potency [4] | outcome [5] | Potency [7] | outcome [8]

Nc1cccc2c(N)cccc12
inactive: Potency [2] | Potency [3] | Potency [4] | outcome [9] | outcome [5] | outcome [6] | Potency [7] | outcome [8]
active: Potency [10] 0.864 µM

Cc1cc(CCC(=O)OCCOCCOCCOC(=O)CCc2cc(C)c(O)c(C(C)(C)C)c2)cc(C(C)(C)C)c1O
inactive: Potency [1] | Potency [2] | Potency [3] | Potency [4] | outcome [5] | outcome [6] | Potency [7] | outcome [8]
active: Potency [10] 59.6 µM

COc1ccc(-n2nc(C(F)F)cc2-c2ccc(S(C)=O)cc2)cc1 (centres undefined)
inactive: Potency [1] | Potency [2] | Potency [4] | outcome [9] | Potency [10] | outcome [5] | Potency [7] | outcome [8]

c1ccc(CNc2ncnc3c2ncn3C2CCCCO2)cc1 (centres undefined)
inactive: Potency [1] | Potency [3] | Potency [4] | outcome [9] | outcome [5] | outcome [6] | Potency [7]

O=C(O)c1ccc(O)cc1O
inactive: Potency [1] | Potency [3] | Potency [4] | outcome [9] | outcome [5] | outcome [6] | Potency [7]

CC(C)OC(=O)c1ccccc1C(=O)OC(C)C
inactive: Potency [2] | Potency [3] | Potency [4] | outcome [9] | Potency [10] | outcome [5] | Potency [7] | outcome [8]

CC(C)(C)C1(CCc2ccc(Cl)cc2)CO1 (centres undefined)
active: Potency [10] 19.3 µM
inactive: Potency [2] | Potency [3] | Potency [4] | outcome [9] | outcome [5] | Potency [7]

CCCOC(=O)c1c(Cl)c(Cl)c(Cl)c(Cl)c1C(=O)OCCC
inactive: Potency [2] | Potency [3] | Potency [4] | outcome [9] | outcome [5] | Potency [7] | outcome [8]
active: Potency [10] 61.1 µM

CC(C)C1CCC(C(=O)N[C@H](Cc2ccccc2)C(=O)O)CC1 (some centres undefined)
inactive: Potency [2] | Potency [3] | Potency [4] | outcome [9] | outcome [5] | outcome [6] | Potency [7] | outcome [8]

CC/C=C\C/C=C\C/C=C\CCCCCCCC(=O)OCC
active: Potency [3] 62.5 µM
inactive: Potency [2] | Potency [4] | outcome [9] | outcome [5] | outcome [6] | Potency [7] | outcome [8]

COc1ccc(CCN(C)CCCN2CCc3cc(OC)c(OC)cc3CC2=O)cc1OC
inactive: Potency [2] | Potency [3] | Potency [4] | outcome [9] | Potency [10] | outcome [5] | outcome [6] | Potency [7] | outcome [8]

COc1cc(NCc2ccc3nc(N)nc(N)c3c2C)cc(OC)c1OC
inactive: Potency [2] | Potency [4] | outcome [9] | outcome [5] | outcome [6] | Potency [7] | outcome [8]
active: Potency [3] 0.335 µM

COc1ccc2nc(S(=O)Cc3ncc(C)c(OC)c3C)[nH]c2c1 (centres undefined)
inactive: Potency [2] | Potency [3] | Potency [4] | outcome [9] | Potency [10] | outcome [5] | outcome [6] | Potency [7] | outcome [8]

CCN(CC)c1cccc(O)c1
inactive: Potency [2] | Potency [3] | Potency [4] | outcome [9] | outcome [5] | outcome [6] | Potency [7] | outcome [8]

OCC(CO)n1cnc(-c2ccc(F)cc2)c1-c1ccnc(Oc2ccccc2)n1
inactive: Potency [2] | Potency [3] | Potency [4] | outcome [9] | outcome [5] | outcome [6] | Potency [7] | outcome [8]

COC1CCC=CO1 (centres undefined)
inactive: Potency [2] | Potency [3] | Potency [4] | outcome [9] | Potency [10] | outcome [5] | Potency [7] | outcome [8]

O=C(O)/C=C/c1ccc(O)c(O)c1
inactive: Potency [2] | Potency [3] | Potency [4] | outcome [9] | outcome [5] | outcome [6] | Potency [7] | outcome [8]

CC[C@H]1OC(=O)[C@H](C)[C@@H](O[C@H]2C[C@@](C)(OC)[C@@H](O)[C@H](C)O2)[C@H](C)[C@@H](O[C@@H]2O[C@H](C)C[C@H](N(C)C)[C@H]2O)[C@](C)(O)C[C@@H](C)/C(=N\OCOCCOC)[C@H](C)[C@@H](O)[C@]1(C)O
inactive: Potency [2] | Potency [3] | Potency [4] | outcome [9] | Potency [10] | outcome [5] | outcome [6] | Potency [7] | outcome [8]

CCOC(=O)c1ccc(NC(=O)CN2CCCCC2)cc1
inactive: Potency [2] | Potency [3] | Potency [4] | outcome [9] | Potency [10] | outcome [5] | outcome [6] | Potency [7] | outcome [8]

CC(C(=O)O)c1ccc(C(=O)c2cccs2)cc1 (centres undefined)
inactive: Potency [2] | Potency [3] | Potency [4] | outcome [9] | fluorescence, relative to Rose Bengal [5] 0.487% [at 18.6 µM] | fluorescence, % of fluorescein control [6] -0.0382% [at 18.6 µM] | fluorescence, % of triamterene [7] -0.243% [at 18.6 µM] | fluorescence, % of fluorescent control [8] 0.162% [at 18.6 µM]

O=C(O)CO
inactive: Potency [2] | Potency [3] | Potency [4] | outcome [9] | outcome [5] | outcome [6] | Potency [7] | outcome [8]

Cc1ccc(N(CC2=NCCN2)c2cccc(O)c2)cc1
inactive: Potency [2] | Potency [3] | Potency [4] | outcome [9] | outcome [5] | outcome [6] | Potency [7] | outcome [8]
